3CLpro inhibitor = SARS-CoV 3CLpro protease inhibitors, primary screen, biochemical, quenched FRET; Replicase polyprotein 1ab (Severe acute respiratory syndrome coronavirus), P0C6X7; actives 0.14% (n = 290,000); AID 1706, 2009; inhibition, % at 6 µM; recombinant SARS-CoV 3CLpro, quenched FRET peptide cleavage; in the data active means inhibition above about 12%
Autofluor counter = flagged as autofluorescent in microsphere protease counterscreen; compound autofluorescence counterscreen, microsphere flow cytometry; stronger effect = higher value; fluorescence intensity (concentration not given with the values); actives 3.1% (n = 360,000); AID 624483; in the data active means fluorescence intensity above about 16000; inconclusive means no clear call, values can overlap the other calls
BoNT A protease = BoNT/A light chain protease inhibitors, primary screen, biochemical, flow cytometry, MLPCN library | Botulinum neurotoxin type A light chain protease (Clostridium botulinum A str. ATCC 3502) | multiplex microsphere protease substrate cleavage | inhibition, % at 10 µM | actives 0.17% (n = 360,000) | AID 588499, 2011
BoNT-F LC inh = BoNT/F light chain protease inhibitors, primary screen, biochemical, flow cytometry, MLPCN library; Multiplex microsphere protease cleavage assay; inhibition, % at 10 µM; actives 0.22% (n = 360,000); AID 588497, 2011; in the data active means inhibition above about 35%, passing the limit was not always enough; inconclusive means no clear call, values can overlap the other calls
Anthrax LF inh2 = Bacillus anthracis LF protease inhibitors, primary screen, biochemical, multiplex microsphere, MLPCN library. Lethal factor (Bacillus anthracis), P15917. multiplex microsphere protease cleavage assay. inhibition, % at 10 µM. actives 0.12% (n = 360,000)
Of the large screens only hits and unclear results are named; the others gave an inactive call. This is a sample that favours compounds with a hit; in the whole collection about 3.5% have one here. Unless noted, no stated cut-off is given here; in the data, active means inhibition above about 30%; inconclusive means no clear call, values can overlap the other calls; inactive means below that.

CCn1c(SCC(=O)Nc2ccc(C)cc2)nnc1-c1ccccn1	none
CCc1ccc2[nH]c(=O)c(C(c3nnnn3Cc3ccccc3)N3CCOCC3)cc2c1 (configuration not stated)	Autofluor counter 21543, BoNT A protease inconclusive
CCCCOC(=O)CCn1[nH]c(=O)c2ccccc2c1=O	Autofluor counter 22758
COC(=O)C1=C(C)NC2=C(C(=O)CC(C)(C)C2)C1c1cccc(C)n1 (configuration not stated)	Autofluor counter 23176
CC(=O)CSc1ncnc2scc(-c3ccc(F)cc3)c12	none
O=C(c1cccc(C(F)(F)F)c1)N1CCC(O)(CS(=O)(=O)Cc2ccc(Cl)cc2)CC1	Autofluor counter 17295
Cc1ccc(SCc2cc(=O)[nH]c(Nc3nc(C)c4cccc(C)c4n3)n2)cc1	Autofluor counter 22617
CC(C)(C)NC(=O)Cn1c(=O)n(CC(=O)NC(C)(C)C)c2ccccc21	none
O=C(c1cc2ncc(Br)cn2n1)N1CCOCC1	Autofluor counter 24596, BoNT A protease inconclusive
COC(=O)C1CCN(C(=O)/C=C/c2ccc(OC)cc2)CC1	Autofluor counter inconclusive, Anthrax LF inh2 35.1
O=C(CSc1ccccn1)Nc1ccc(Br)cn1	none
COc1ccc(NC(=O)C2CC(=O)NC3=C2C(=O)CC(C)(C)C3)cc1 (configuration not stated)	Autofluor counter 23174
c1ccc2c(c1)nnn2Cc1nnc2sc(-c3ccncc3)nn12	none
COC(=O)COc1cccc(-n2cnnn2)c1	none
CC(C)(C)NC(=O)C(c1ccccc1)N(C(=O)c1ccco1)C1CC1 (configuration not stated)	Autofluor counter 21553, BoNT A protease inconclusive
O=C(Nc1c(C(=O)N2CCOCC2)cnn1-c1ccccc1)c1ccccc1F	none
O=C(OC1CSc2nc3ccccc3n2C1)c1ccco1 (configuration not stated)	Autofluor counter 21891
CC(C)NC(=O)/C(=C\c1cccc([N+](=O)[O-])c1)NC(=O)c1ccccc1	Autofluor counter 22798
COc1ccc(COC(=O)Nc2cc3c(C(F)(F)F)nn(C)c3s2)cc1	none
Cc1nn(Cc2ccccc2Cl)c(Cl)c1C(=O)NCCc1ccccc1	none
COc1ccc(CCNc2nc(Cl)nc(NC(C)(C)CO)n2)cc1OC	BoNT-F LC inh inconclusive
COc1ccc(C2CC(=O)C3=C(C2)NC(C)=C(C(=O)Nc2ccccc2C)C3c2coc3ccc(C)cc3c2=O)cc1OC (configuration not stated)	Autofluor counter 23361, BoNT A protease inconclusive
CCN1c2ccccc2-c2nc3ccccc3n2C1c1ccco1 (configuration not stated)	none
Cc1noc(-c2ccccc2)c1NC(=O)Nc1ccc(Cl)cc1	BoNT A protease inconclusive, BoNT-F LC inh inconclusive
COc1ccc(C(=O)NCCc2cn3ccccc3n2)cc1	none
O=C(O)C1CCCN1S(=O)(=O)c1ccccc1 (configuration not stated)	Autofluor counter 20858
COc1ccc(CCC(=O)NNC(=O)Cn2nc(C)cc2C)cc1	none
CCN(CC)C(=O)CSc1nc2c(sc(=S)n2Cc2ccco2)c(=O)n1-c1ccccc1	Autofluor counter 20976
CC1=CC(C)(C)N(C(=O)c2ccccc2)c2ccccc21	Autofluor counter 23091
S=C(Nc1cccc(Cl)c1)N1CCOCC1	Autofluor counter 22806
COc1ccc(-c2ccc(C(=O)Nc3cccc(N(C)C)c3)c3occc23)c(C)c1	none (no result: 3CLpro inhibitor)
CCC1(c2ccc(Cl)cc2)NC(=O)N(CC(=O)NC2CCCC(C)C2C)C1=O (configuration not stated)	Autofluor counter inconclusive (no result: 3CLpro inhibitor)
N#Cc1ccc(Oc2nc(C(N)=O)cc(-c3ccccc3)n2)cc1	Autofluor counter 24851
O=C(CCc1ccccc1)Nc1nc2ccc(S(=O)(=O)N3CCOCC3)cc2s1	none
O=C(CSc1ncnc2scc(-c3ccc(F)cc3)c12)c1ccc2c(c1)OCCO2	none
Cc1ccc(-c2csc3ncnc(SCC(=O)c4ccc5c(c4)OCCO5)c23)cc1	Autofluor counter 19619, BoNT A protease inconclusive

Source: PubChem BioAssay
